In the supplement of paper PMC8728848:
Shown is part of a subset that was picked to be rich in the strongest signals.

Assays:
Assay in all cases: glycan array binding signal (z-score within array); higher = stronger binding
Conditions in all cases: glycan notation: IUPAC condensed, linker removed
[1] = biological target: Man(a1-2)Man(a1-3)[Man(a1-2)Man(a1-6)]Man(a1-6)[Man(a1-2)Man(a1-2)Man(a1-3)]Man(b1-4)GlcNAc(b1-4)GlcNAc
How it was run: (§1)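 Glycan array data were curated from 3228 arrays in the Consortium for Functional Glycomics database and kept only where the protein sequence was available. Glycan names were converted to IUPAC-condensed notation, and columns mapping to the same glycan were averaged. The binding signal is a within-array Z-score, averaged across arrays of the same protein sequence at different concentrations or buffers and across linkers. Negative Z-scores can be read as non-binding.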

[2] = biological target: Man(a1-2)Man(a1-3)[Man(a1-6)]Man(a1-6)[Man(a1-2)Man(a1-3)]Man(b1-4)GlcNAc(b1-4)GlcNAc
How it was run: as §1

[3] = biological target: Man(a1-2)Man(a1-6)[Man(a1-3)]Man(a1-6)[Man(a1-2)Man(a1-2)Man(a1-3)]Man
How it was run: as §1

[4] = biological target: Man(a1-2)Man(a1-6)[Man(a1-3)]Man(a1-6)[Man(a1-2)Man(a1-2)Man(a1-3)]Man(b1-4)GlcNAc(b1-4)GlcNAc
How it was run: as §1

[5] = biological target: Man(a1-3)[Man(a1-6)]Man(a1-6)[Man(a1-2)Man(a1-3)]Man(b1-4)GlcNAc(b1-4)GlcNAc
How it was run: as §1

[6] = biological target: Neu5Ac(a2-6)Gal(b1-4)GlcNAc(b1-2)Man(a1-3)[Gal(b1-4)GlcNAc(b1-2)Man(a1-6)]Man(b1-4)GlcNAc(b1-4)GlcNAc
How it was run: as §1

[7] = biological target: Neu5Ac(a2-6)Gal(b1-4)GlcNAc(b1-2)Man(a1-6)[Man(a1-3)]Man(b1-4)GlcNAc(b1-4)GlcNAc
How it was run: as §1

[8] = biological target: Neu5Ac(a2-6)Gal(b1-4)GlcNAc(b1-3)Gal(b1-3)GlcNAc
How it was run: as §1

[9] = biological target: Neu5Ac(a2-6)Gal(b1-4)GlcNAc(b1-6)[Gal(b1-3)]GalNAc
How it was run: as §1

[10] = biological target: Neu5Ac(a2-6)Gal(b1-4)GlcNAc6S
How it was run: as §1

[11] = biological target: Neu5Ac(a2-6)GalNAc
How it was run: as §1

[12] = biological target: Neu5Ac(a2-6)GlcNAc(b1-4)GlcNAc
How it was run: as §1

[13] = biological target: Neu5Gc(a2-3)Gal(b1-4)Glc
How it was run: as §1

B1: Microvirin-2 (Microcystis aeruginosa) (protein)
chain: MPNFSHTCSSINYDPDSTILSAECQARDGEWLPTELRLSDHIGNIDGELQFGDQNFQETCQDCHLEFGDGEQSVWLVCTCQTMDGEWKSTQILLDSQIDNNDSQLEIGGSMPNFSHTCSSINYDPDSTILSAECQARDGEWLPTELRLSDHIGNIDGELQFGDQNFQETCQDCHLEFGDGEQSVWLVCTCQTMDGEWKSTQILLDSQIDNNDSQLEIG
glycan array binding signal (z-score) [1]: 3.1
glycan array binding signal (z-score) [2]: 5.79
glycan array binding signal (z-score) [3]: 6.04
glycan array binding signal (z-score) [4]: 13.3
glycan array binding signal (z-score) [5]: 7.25
glycan array binding signal (z-score) [6]: -0.142
glycan array binding signal (z-score) [7]: -0.143
glycan array binding signal (z-score) [8]: -0.123
glycan array binding signal (z-score) [9]: -0.107
glycan array binding signal (z-score) [10]: -0.142
glycan array binding signal (z-score) [11]: -0.133
glycan array binding signal (z-score) [12]: -0.135
glycan array binding signal (z-score) [13]: -0.12
